Data from PubChem BioAssay (NCI).
Compounds without any hit were thinned out: in the full panel of roughly 83,000, 20% have a hit.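 48-hour exposure, single concentration, 96-well plates; percent growth endpoint where 0 means no net growth. Active: below 10.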 Unmarked numbers belong to inactive results. The source made the active and inactive calls.

Key:
Assay in all cases: NCI-60 one-dose screen, 48 h (100 = growth as untreated, 0 = no growth, -100 = all killed)
Conditions in all cases: 10 µM unless noted
DU-145 prostate = tested on: DU-145 prostate
K-562 leukemia = tested on: K-562 leukemia
MALME-3M melanoma = tested on: MALME-3M melanoma
MDA-MB-231 breast = tested on: MDA-MB-231 breast
RXF 393 renal = tested on: RXF 393 renal
SF-268 CNS = tested on: SF-268 CNS
SF-295 CNS = tested on: SF-295 CNS
SF-539 CNS = tested on: SF-539 CNS
UACC-257 melanoma = tested on: UACC-257 melanoma
M14 melanoma = tested on: M14 melanoma

Row | Structure (SMILES) | growth (DU-145 prostate) | growth (K-562 leukemia) | growth (MALME-3M melanoma) | growth (MDA-MB-231 breast) | growth (RXF 393 renal) | growth (SF-268 CNS) | growth (SF-295 CNS) | growth (SF-539 CNS) | growth (UACC-257 melanoma) | growth (M14 melanoma)
1 | CC1(/C=C/c2ccc(-c3ccccc3)cc2)CCn2cnc3ncnc(c32)N1O (stereo not given) | 21.4% | 14.9% | 23.3% | 53.9% | 5.19% (active) | 16.6% | 13.3% | 1.19% (active) | 10.7% | -2.25% (active)
2 | COc1ccc(C2CC(n3ccnc3)c3cc(OC)c(OC)c(OC)c32)cc1O (stereo not given) | 102% | 44.7% | 73.2% | 81% | 70.8% | 90% | 57.5% | 89.8% | 58.5% | 73.1%
3 | Ic1ccc(Nc2nc3nonc3nc2Nc2ccc(I)cc2)cc1 | 22.7% | 4.38% (active) | -17.9% (active) | -5.93% (active) | -0.305% (active) | 20.8% | -47.6% (active) | 17% | -29.7% (active) | 2.71% (active)
4 | COc1ccc(OC)c(Nc2nnc(-c3cc(OC)c(OC)c(OC)c3)o2)c1 | 101% | 95.8% | 88.8% | 88.9% | 110% | 99.6% | 101% | 91.3% | 112% | 101%
5 | N#Cc1c(-c2ccccc2)cc(-c2ccccc2)n(CCCCC(=O)NO)c1=O | 20.2% | 6.77% (active) | 11.5% | 25.6% | -16.5% (active) | 43% | 1.64% (active) | 24.3% | 35.8% | 19.1%
6 | CCC(C)(C)c1ccc(Nc2ccc(Nc3ccc(C(C)(C)CC)cc3)cc2)cc1 | 93.8% | 80.4% | 97.4% | 93.5% | 83.4% | 98.6% | 102% | 102% | 80.3% | 92.5%
7 | COc1ccc(NC(=O)c2ccc(Nc3ncnc4c3cnn4-c3cccc(F)c3)cc2)cc1 | 103% | 94.8% | 92.6% | 92% | 90.2% | 99.1% | 98.3% | 96.5% | 97.9% | 98.4%
8 | CCOC(=O)c1nnn(Cc2cc(=O)oc3ccc(O)cc23)c1C | 115% | 103% | 103% | 105% | 113% | 108% | 97.7% | 102% | 105% | 100%
9 | CSc1ccc2c3c(n(C[C@H](O)CO)c(=O)c2c1)-c1ccccc1C3=O | 22% | 20.7% | 74.4% | 108% | 79.7% | 44% | 14.3% | 10.3% | 85.5% | 52.2%
10 | COc1cc2c3c(c4c5ccccc5[nH]c4c2c(OC)c1OC)C(=O)N(CCN1CCCCC1)C3=O | -91.2% (active) | 3.53% (active) | 32% | 38.1% | -9.89% (active) | 22.7% | 32.9% | 41.4% | 42.2% | 12.3%
11 | CC/C(=C(/c1ccc(O)cc1)c1ccc(OCCN2CCCCC2)cc1)c1ccc(OC)cc1 | 71.3% | -30.8% (active) | -28.3% (active) | 55.1% | 68.4% | 62.6% | 86.9% | 86.3% | 81% | -61.2% (active)
12 | O=CN1N=C(c2cccc(Nc3ccnc4cc(Cl)ccc34)c2)CC1c1ccc(Cl)cc1 (stereo not given) | 23.8% | 15.8% | 44.4% | 30.2% | -4.85% (active) | 37.1% | 11.7% | 19.2% | 52.8% | 21.7%
13 | Cn1c(=O)c2[nH]c(SC/C(=N/O)c3ccc(Br)cc3)nc2n(C)c1=O | 68.4% | 67.1% | 20% | -5.9% (active) | -73.4% (active) | 50% | 13.9% | -53.6% (active) | 84% | 58.8%
14 | C=C1C(=O)O[C@@H]2C3C(=C(C)CC[C@@H]12)CC1O[C@]13C (stereo not given in full) | 52.9% [6.75 µM] | 49.6% [6.75 µM] | 77.6% [6.75 µM] | 93.5% [6.75 µM] | 91.6% [6.75 µM] | 91.2% [6.75 µM] | 102% [6.75 µM] | 82.3% [6.75 µM] | 70.4% [6.75 µM] | 65.5% [6.75 µM]
15 | Cc1cc(=O)oc2cc(Oc3nc(Br)cn4c(Br)cnc34)ccc12 | 75% | 93.6% | 46.9% | 29.6% | 44.2% | 56.6% | 99.9% | 47.2% | 89.1% | 82.8%
16 | CC/C(=C(\c1ccc(Cl)cc1)c1ccc(OCCN2CCCCC2)cc1)c1ccc(O)cc1 | 39.7% | -28.4% (active) | -38.1% (active) | 26.5% | -6.93% (active) | 53% | 54.6% | 50% | -22.1% (active) | -55.5% (active)
17 | CN(C)CCC(=O)C1CC1 | 111% | 102% | 102% | 103% | 104% | 102% | 116% | 107% | 91.7% | 104%
18 | Nc1cc(C(=O)O)cc(-n2c(O)c(C=C3N=c4ccccc4=N3)sc2=S)c1 | 111% | 116% | 96.9% | 89.4% | 112% | 97.6% | 101% | 97.3% | 102% | 97.9%
19 | NS(=O)(=O)c1ccc(C(=O)N=Nc2c(O)[nH]c3ccc(Cl)cc23)cc1 | 102% | 98.3% | 90.3% | 98.7% | 109% | 91.9% | 98.7% | 96.4% | 103% | 102%
20 | COc1ccc(C(=O)/C=C/c2ccccc2)cc1S(N)(=O)=O | 41.7% | 7.9% (active) | 93.6% | 71.5% | 80.6% | 63.3% | 91.1% | 60.2% | 90.9% | 82.8%
21 | CN(C)CCC(CCN(C)C)(C(=O)O)c1ccccc1 | 115% | 98.1% | 97.5% | 97.2% | 112% | 107% | 103% | 95.3% | 99.7% | 99.2%
22 | COc1ccc(N=C2NN=C(c3c[nH]c4ccccc34)CS2)cc1OC | 65.9% | 36.6% | 69.3% | 55.4% | 68.6% | 56.2% | -31.9% (active) | 51.8% | 77.4% | 34%
23 | Cn1c(=O)[nH]c(=O)c2nc3c(nc21)-c1ccccc1C3=O | 104% | 99% | 102% | 101% | 99.3% | 99.3% | 97.7% | 95.8% | 102% | 99.4%
24 | C#Cc1cccc(Nc2ncnc3cc(NC(=O)CCl)ccc23)c1 | -96.8% (active) | -15.6% (active) | -74.3% (active) | -70.3% (active) | -86.2% (active) | -59.7% (active) | -82.5% (active) | -90.9% (active) | -7% (active) | -87.4% (active)
25 | CC12OC(CC(O)C1O)n1c3ccccc3c3c4c(c5c6ccccc6n2c5c31)C(=O)N(CCN1CCCC1)C4=O (stereo not given) | 3.68% (active) | 4.59% (active) | 13.2% | 56.9% | 21.1% | 29% | 2.23% (active) | 22.8% | 24.5% | 19%
26 | O=c1oc2ccccc2cc1-c1nn(-c2ccccc2)cc1-c1nn[nH]n1 | 113% | 103% | 90% | 94.7% | 99.4% | 103% | 99.7% | 97.4% | 100% | 98.2%
27 | Cn1c(C#N)ccc1-c1ccc(F)c(NC(=O)c2ccc(F)cc2)c1 | 94.3% | 23.6% | 91.2% | 73.7% | 85.3% | 81.9% | 68.8% | 73.8% | 107% | 59.8%
